In the library only some 3.9% were active in any assay of this set; here they are far more common.
Autofluor counter – flagged as autofluorescent in microsphere protease counterscreen | compound autofluorescence counterscreen, microsphere flow cytometry; active compounds read high | fluorescence intensity (test concentration not listed) | 360,000 compounds, 3.1% hits | AID 624483; in the data active means fluorescence intensity above about 16000; inconclusive means no clear call, values can overlap the other calls
Anthrax LF prot – Bacillus anthracis LF protease inhibitors, primary screen, biochemical, multiplex microsphere, MLPCN library; 360,000 compounds, 0.12% hits; inhibition, % at 10 µM; AID 588501, 2011; multiplex microsphere protease cleavage assay; further: plate controls were buffer without enzyme for full effect and enzyme alone for no effect
Target sequence (P15917 whole entry, looked up): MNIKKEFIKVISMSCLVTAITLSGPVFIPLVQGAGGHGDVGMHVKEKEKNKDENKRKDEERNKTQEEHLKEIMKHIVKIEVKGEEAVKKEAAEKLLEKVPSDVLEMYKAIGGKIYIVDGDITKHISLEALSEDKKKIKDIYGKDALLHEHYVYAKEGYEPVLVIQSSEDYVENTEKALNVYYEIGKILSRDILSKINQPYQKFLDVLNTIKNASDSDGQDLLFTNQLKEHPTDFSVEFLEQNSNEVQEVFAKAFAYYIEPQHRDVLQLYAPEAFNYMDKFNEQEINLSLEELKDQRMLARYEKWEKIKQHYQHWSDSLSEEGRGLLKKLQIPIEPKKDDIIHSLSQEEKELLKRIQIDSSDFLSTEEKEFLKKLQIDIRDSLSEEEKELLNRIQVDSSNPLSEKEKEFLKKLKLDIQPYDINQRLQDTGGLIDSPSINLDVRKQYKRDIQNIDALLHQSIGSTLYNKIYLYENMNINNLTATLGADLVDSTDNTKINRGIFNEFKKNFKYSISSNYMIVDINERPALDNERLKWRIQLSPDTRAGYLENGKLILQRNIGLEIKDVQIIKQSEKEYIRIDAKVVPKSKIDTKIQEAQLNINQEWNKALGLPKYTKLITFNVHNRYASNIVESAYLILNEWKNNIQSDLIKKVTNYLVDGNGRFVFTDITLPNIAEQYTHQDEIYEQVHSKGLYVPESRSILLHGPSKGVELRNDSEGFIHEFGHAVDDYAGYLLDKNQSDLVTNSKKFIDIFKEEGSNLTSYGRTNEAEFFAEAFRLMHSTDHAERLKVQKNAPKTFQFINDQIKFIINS
BoNT A protease – BoNT/A light chain protease inhibitors, primary screen, biochemical, flow cytometry, MLPCN library; 360,000 compounds, 0.17% hits; multiplex microsphere protease substrate cleavage; inhibition, % at 10 µM; Botulinum neurotoxin type A light chain protease (Clostridium botulinum A str. ATCC 3502); AID 588499, 2011; further: plate controls were buffer without enzyme for full effect and enzyme alone for no effect
BoNT F protease – BoNT/F light chain protease inhibitors, primary screen, biochemical, flow cytometry, MLPCN library. Multiplex microsphere protease cleavage assay. 360,000 compounds, 0.22% hits. inhibition, % at 10 µM. Botulinum neurotoxin type F light chain protease (Clostridium botulinum); in the data active means inhibition above about 35%, passing the limit was not always enough; inconclusive means no clear call, values can overlap the other calls; further: plate controls were buffer without enzyme for full effect and enzyme alone for no effect
MazF activator – activators of E. coli MazEF toxin-antitoxin RNase, primary screen, biochemical, fluorescence, uHTS; Endoribonuclease toxin MazF (Escherichia coli (strain K12)), P0AE70; FAM/BHQ RNA-DNA oligo cleavage fluorescence, 5 h; activation, % at 20 µM; 350,000 compounds, 0.32% hits; in the data active means activation above about 50%
BH1578 lux ind – inducers of Vibrio cholerae quorum light production without autoinducers, primary screen, BH1578 luxS cqsA deficient, single point | V. cholerae BH1578 lux reporter, luminescence, 6 h | activation, % at 18.7 µM | 350,000 compounds, 0.16% hits; in the data active means activation mostly above about 9.7%, no sharp cut-off; inconclusive means no clear call, values can overlap the other calls; inactive means mostly below about 3.7%
* = called active by the depositor. Unless noted, no stated cut-off is given here; in the data, active means inhibition above about 30%; inconclusive means no clear call, values can overlap the other calls; inactive means below that.

For O=C(CCS(=O)(=O)Cc1ccccc1)N1CCc2ccccc2C1 the results were Autofluor counter 21963*, Anthrax LF prot -5, BoNT A protease 4, BoNT F protease 2, MazF activator -5 and BH1578 lux ind -1.
Screening CN(CC(=O)Nc1ccc(F)c(F)c1F)C(=O)c1cc(S(=O)(=O)N(C)C)ccc1N1CCCC1 returned Autofluor counter 3999, Anthrax LF prot -1, BoNT A protease 0, BoNT F protease -3, MazF activator 3 and BH1578 lux ind inactive.
`O=C(CSc1nc(-c2ccccc2)c(-c2ccccc2)[nH]1)NCc1ccco1` gave Autofluor counter 23502*, Anthrax LF prot -3, BoNT A protease 0, BoNT F protease -2, MazF activator -13 and BH1578 lux ind -1.
For CCN(CC)Cc1c[nH]c2c(C(=O)OC)cccc12 the results were Autofluor counter 4271, Anthrax LF prot -7, BoNT A protease -1, BoNT F protease -16, MazF activator 7 and BH1578 lux ind 17*.
`CCCn1c(-c2cccs2)nc2c1c(=O)[nH]c(=O)n2Cc1ccccc1` gave Autofluor counter 4177, Anthrax LF prot 4, BoNT A protease 0, BoNT F protease -6, MazF activator 83* and BH1578 lux ind -2.
Screening N#CCC1c2ccccc2CCN1C(=O)Nc1ccc(C(F)(F)F)cc1 (stereo not given) returned Autofluor counter 16726*, Anthrax LF prot -7, BoNT A protease -1, BoNT F protease -5, MazF activator 2 and BH1578 lux ind 0.
O=S(=O)(Nc1ncccc1O)c1ccc(Cl)cc1 was read as Autofluor counter 23828*, Anthrax LF prot -1, BoNT A protease inconclusive, BoNT F protease -3, MazF activator 0 and BH1578 lux ind inactive.
Screening CCOc1ccccc1OCc1nn2c(COc3ccccc3)nnc2s1 returned Autofluor counter 16185*, Anthrax LF prot -1, BoNT A protease 1, BoNT F protease 0, MazF activator 8 and BH1578 lux ind -1.
Screening CCOC(=O)c1cccc(NS(=O)(=O)c2c(C)[nH]c(=O)[nH]c2=O)c1 returned Autofluor counter 19045*, Anthrax LF prot -10, BoNT A protease 1, BoNT F protease 1, MazF activator -2 and BH1578 lux ind inactive.
`Cc1ccc(-n2nc(C)c(=O)c(-c3ccccc3)c2NC(=O)C(C)C)cc1` gave Autofluor counter 3542, Anthrax LF prot inconclusive, BoNT A protease -3, BoNT F protease -20, MazF activator 3 and BH1578 lux ind -1.
For CCC(=O)Nc1ccc2c(c1)ncn2-c1ccccc1 the results were Autofluor counter 21985*, Anthrax LF prot 0, BoNT A protease -8, BoNT F protease -10, MazF activator 5 and BH1578 lux ind -2.
CC1(C)NC(=O)N(CCCCOc2ccc3ccccc3c2Cl)C1=O was read as Autofluor counter 24165*, Anthrax LF prot -1, BoNT A protease -1, BoNT F protease -3, MazF activator 2 and BH1578 lux ind -2.
Screening COc1ccc(CCN2C(=O)COc3ccccc3C2C(=O)Nc2c(C)cccc2C)cc1OC (stereo not given) returned Autofluor counter 6290, Anthrax LF prot 4, BoNT A protease 0 and BoNT F protease 2.
For CCC(C(=O)Nc1nccs1)(C(F)(F)F)C(F)(F)F the results were Autofluor counter 7965, Anthrax LF prot -6, BoNT A protease 0, BoNT F protease -1, MazF activator 2 and BH1578 lux ind inactive.
CCc1ccccc1NC(=O)c1cnccn1 was read as Autofluor counter 21346*, Anthrax LF prot 0, BoNT A protease -2, BoNT F protease -4, MazF activator 0 and BH1578 lux ind -1.
For O=C(Nc1ccc2c(c1)C(=O)OC2)c1ccc(F)cc1F the results were MazF activator 1 and BH1578 lux ind -1.
`Cc1nc2n[nH]c(N)c2c2c1COC(C)(C)C2` gave Autofluor counter 2220, Anthrax LF prot -1, BoNT A protease 0, BoNT F protease -4, MazF activator 4 and BH1578 lux ind -1.
`CCCCCn1c(CN2CCN(Cc3ccccc3)CC2)nc2c1c(=O)[nH]c(=O)n2C` gave Autofluor counter 22888*, Anthrax LF prot 0, BoNT A protease -1, BoNT F protease -1, MazF activator 4 and BH1578 lux ind -2.
Screening COc1ccc(C(=O)NCc2ccncc2)cc1OC returned Autofluor counter 2638, Anthrax LF prot 0, BoNT A protease 1, BoNT F protease 1, MazF activator 6 and BH1578 lux ind inactive.
Screening COc1ccc(C(=O)NNC(=O)CCn2nnc(-c3ccc(Cl)cc3)n2)cc1OC returned Autofluor counter 4258, Anthrax LF prot -6, BoNT A protease 0, BoNT F protease -4, MazF activator -2 and BH1578 lux ind 0.
`O=C(NCCNc1ccc(Cl)cc1[N+](=O)[O-])c1ccccc1F` gave Autofluor counter 4266, Anthrax LF prot -8, BoNT A protease -3, BoNT F protease inconclusive, MazF activator 3 and BH1578 lux ind 0.
Cc1ccc(S(=O)(=O)N2CCOCC2)cc1NC(=O)COC(=O)c1ccco1 was read as Autofluor counter 2936, Anthrax LF prot -4, BoNT A protease 0, BoNT F protease -7, MazF activator -2 and BH1578 lux ind -1.
`COc1ccc(CN2C(=O)NC3(CCCCC3)C2=O)cc1F` gave Autofluor counter 22242*, Anthrax LF prot -1, BoNT A protease inconclusive, BoNT F protease 1, MazF activator -5 and BH1578 lux ind inactive.
Screening O=C(CCC(=O)c1ccc(F)cc1)Nc1cccc(S(=O)(=O)Nc2cccc(Cl)c2)c1 returned Autofluor counter 2061, Anthrax LF prot 0, BoNT A protease 1, BoNT F protease 6, MazF activator -1 and BH1578 lux ind 0.
For CC(C)n1c(=S)[nH]c2ccccc2c1=O the results were Autofluor counter 12676, Anthrax LF prot 0, BoNT A protease -1, BoNT F protease -16, MazF activator 4 and BH1578 lux ind -12.
